According to PubChem BioAssay AID1159580 (chemical genetic matrix, 2015):
Screen size: about 5,500 compounds; about 2,000 (36%) were called active. Another 18% or so got no clear call; they are omitted. No stated cut-off is given here; in the data, active means normalized growth mostly below about 0.91 (no sharp cut-off); inconclusive means no clear call, values can overlap the other calls; inactive means mostly above about 0.92. The list shows a part of the results. Where a SMILES comes first, the peptide text is derived from it.

Experiment: chemical genetic growth profiling, strain panel (AID 1159580);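 further: tested at 20 µM; growth read once vehicle control cultures reached saturation at 30 °C; 1 = growth at the plate median or of vehicle wells; lower values mean less growth of the strain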
Settings: growth OD

Measured: normalized growth

CC(=O)N[C@@H](CC(=O)O)C(=O)N[C@@H](CCC(=O)O)C(=O)O (Ac-Asp-Glu-OH)
inactive: S. cerevisiae deletion strains, locus YJR075W, strain HOC1, hits give low values 1.01 | S. cerevisiae deletion strains, locus YKL009W, strain mrt4, hits give low values 0.987 | S. cerevisiae deletion strains, locus YKL068W, hits give low values 0.997 | S. cerevisiae deletion strains, locus YKL085W, strain MDH1 (second series), hits give low values 0.985 | S. cerevisiae deletion strains, locus YKL085W, strain MDH1, hits give low values 0.985 | S. cerevisiae deletion strains, locus YKL160W, strain elf1, hits give low values 1.01 | S. cerevisiae deletion strains, locus YKL190W, strain CNB1, hits give low values 1.02 | S. cerevisiae deletion strains, locus YKR001C, strain vps1, hits give low values 0.989 | S. cerevisiae deletion strains, locus YKR026C, strain gcn3, hits give low values 1 | S. cerevisiae deletion strains, locus YKR091W, strain srl3, hits give low values 0.996 | S. cerevisiae deletion strains, locus YLL001W, strain dnm1, hits give low values 0.994 | S. cerevisiae deletion strains, locus YLL026W, hits give low values 1 | S. cerevisiae deletion strains, locus YLL041C, strain sdh2, hits give low values 1 | S. cerevisiae deletion strains, locus YLR027C, strain aat2, hits give low values 1.01 | S. cerevisiae deletion strains, locus YLR039C, strain RIC1, hits give low values 1.04 | S. cerevisiae deletion strains, locus YLR058C, strain SHM2, hits give low values 1.01 | S. cerevisiae deletion strains, locus YLR102C, strain apc9, hits give low values 0.984 | S. cerevisiae deletion strains, locus YLR113W, strain HOG1, hits give low values 0.987 | S. cerevisiae deletion strains, locus YLR221C, strain rsa3, hits give low values 1 | S. cerevisiae deletion strains, locus YLR258W, strain gsy2, hits give low values 0.992 | S. cerevisiae deletion strains, locus YLR262C, strain YPT6 (second series), hits give low values 1.02 | S. cerevisiae deletion strains, locus YLR262C, strain YPT6, hits give low values 1.04 | S. cerevisiae deletion strains, locus YLR268W, strain sec22, hits give low values 0.981 | S. cerevisiae deletion strains, locus YLR320W, strain mms22, hits give low values 1 | S. cerevisiae deletion strains, locus YLR330W, strain CHS5, hits give low values 1.02 | S. cerevisiae deletion strains, locus YLR342W, strain FKS1 (second series), hits give low values 0.996 | S. cerevisiae deletion strains, locus YLR342W, strain FKS1, hits give low values 1 | S. cerevisiae deletion strains, locus YLR357W, strain rsc2, hits give low values 0.987 | S. cerevisiae deletion strains, locus YLR370C, strain arc18, hits give low values 1.02 | S. cerevisiae deletion strains, locus YLR371W, strain rom2, hits give low values 0.99 | S. cerevisiae deletion strains, locus YLR384C, strain iki3, hits give low values 0.998 | S. cerevisiae deletion strains, locus YLR418C, strain cdc73, hits give low values 0.982 | S. cerevisiae deletion strains, locus YML016C, strain PPZ1, hits give low values 1.02 | S. cerevisiae deletion strains, locus YML032C, strain rad52, hits give low values 0.985 | S. cerevisiae deletion strains, locus YML120C, strain ndi1, hits give low values 1.01 | S. cerevisiae deletion strains, locus YML124C, strain tub3, hits give low values 0.984 | S. cerevisiae deletion strains, locus YMR058W, strain fet3, hits give low values 1.01 | S. cerevisiae deletion strains, locus YMR078C, strain ctf18, hits give low values 1 | S. cerevisiae deletion strains, locus YMR125W, strain sto1, hits give low values 0.987 | S. cerevisiae deletion strains, locus YMR129W, hits give low values 1.01 | S. cerevisiae deletion strains, locus YMR205C, strain PFK2, hits give low values 0.967 | S. cerevisiae deletion strains, locus YMR223W, strain ubp8, hits give low values 0.983 | S. cerevisiae deletion strains, locus YMR231W, strain pep5, hits give low values 1.01 | S. cerevisiae deletion strains, locus YMR263W, strain SAP30, hits give low values 1.03 | S. cerevisiae deletion strains, locus YMR307W, strain GAS1, hits give low values 1.01 | S. cerevisiae deletion strains, locus YNL067W, strain RPL9B, hits give low values 1.02 | S. cerevisiae deletion strains, locus YNL071W, strain lat1, hits give low values 1.02 | S. cerevisiae deletion strains, locus YNL128W, strain TEP1, hits give low values 1.02 | S. cerevisiae deletion strains, locus YNL153C, strain GIM3, hits give low values 1.01 | S. cerevisiae deletion strains, locus YNL183C, strain NPR1, hits give low values 0.894 | S. cerevisiae deletion strains, locus YNL209W, strain ssb2, hits give low values 0.997 | S. cerevisiae deletion strains, locus YNL233W, strain BNI4, hits give low values 1.02 | S. cerevisiae deletion strains, locus YNL248C, strain rpa49, hits give low values 1.01 | S. cerevisiae deletion strains, locus YNL250W, strain rad50, hits give low values 0.982 | S. cerevisiae deletion strains, locus YNL271C, strain bni1, hits give low values 0.984 | S. cerevisiae deletion strains, locus YNL298W, strain CLA4, hits give low values 0.987 | S. cerevisiae deletion strains, locus YNL307C, strain MCK1, hits give low values 0.988 | S. cerevisiae deletion strains, locus YNL322C, strain KRE1 (second series), hits give low values 1 | S. cerevisiae deletion strains, locus YNL322C, strain KRE1, hits give low values 1.01 | S. cerevisiae deletion strains, locus YNR049C, strain mso1, hits give low values 1.01 | S. cerevisiae deletion strains, locus YNR052C, strain pop2, hits give low values 0.991 | S. cerevisiae deletion strains, locus YOL006C, strain TOP1, hits give low values 1.03 | S. cerevisiae deletion strains, locus YOL012C, strain htz1 0.942 | S. cerevisiae deletion strains, locus YOL147C, strain pex11, hits give low values 0.987 | S. cerevisiae deletion strains, locus YOR001W, strain rrp6, hits give low values 1.01 | S. cerevisiae deletion strains, locus YOR061W, strain CKA2, hits give low values 1.01 | S. cerevisiae deletion strains, locus YOR069W, strain VPS5, hits give low values 1.01 | S. cerevisiae deletion strains, locus YOR070C, strain gyp1, hits give low values 1.01 | S. cerevisiae deletion strains, locus YOR080W, strain dia2, hits give low values 0.988 | S. cerevisiae deletion strains, locus YOR083W, strain WHI5, hits give low values 1.01 | S. cerevisiae deletion strains, locus YOR106W, strain vam3, hits give low values 1.02 | S. cerevisiae deletion strains, locus YOR136W, strain idh2, hits give low values 0.99 | S. cerevisiae deletion strains, locus YOR144C, strain elg1, hits give low values 1 | S. cerevisiae deletion strains, locus YOR184W, strain ser1, hits give low values 0.979 | S. cerevisiae deletion strains, locus YOR231W, strain MKK1, hits give low values 0.982 | S. cerevisiae deletion strains, locus YOR265W, strain rbl2, hits give low values 1.01 | S. cerevisiae deletion strains, locus YOR270C, strain vph1, hits give low values 1.1 | S. cerevisiae deletion strains, locus YOR290C, strain snf2, hits give low values 0.975 | S. cerevisiae deletion strains, locus YOR316C, strain cot1, hits give low values 0.997 | S. cerevisiae deletion strains, locus YPL051W, strain arl3, hits give low values 1.01 | S. cerevisiae deletion strains, locus YPL055C, strain LGE1, hits give low values 1.02 | S. cerevisiae deletion strains, locus YPL078C, strain atp4, hits give low values 1.03 | S. cerevisiae deletion strains, locus YPL106C, strain sse1, hits give low values 0.975 | S. cerevisiae deletion strains, locus YPL240C, strain hsp82, hits give low values 1.01 | S. cerevisiae deletion strains, locus YPL241C, strain CIN2, hits give low values 1.01 | S. cerevisiae deletion strains, locus YPL256C, strain CLN2, hits give low values 1.01 | S. cerevisiae deletion strains, locus YPR119W, strain clb2, hits give low values 0.99 | S. cerevisiae deletion strains, locus YPR141C, strain kar3, hits give low values 0.995 | S. cerevisiae deletion strains, locus YPR163C, strain tif3, hits give low values 0.99 | S. cerevisiae deletion strains, locus YPR167C, strain met16, hits give low values 0.991 | S. cerevisiae deletion strains, strain wtn01, hits give low values 0.989 | S. cerevisiae strains, strain wild type, hits give low values 1
